Test results: PubChem BioAssay (NCI)
This is part of a sample that, as a whole, favours compounds with a hit. Of some 79,000 tested, about 15% had one in any assay. Rule as the data show it: active = growth inhibition above about 70%; inactive = the rest.

Tests used:
[1] = NCI Yeast Anticancer Drug Screen. Data for the rad50 strain (AID 155);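 also: 0% = growth of vehicle-only cultures of the same strain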; details: S. cerevisiae rad50 strain growth inhibition; at 50.0 µM; stronger effect = higher value
Method in brief: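 Yeast carrying a defined DNA repair defect were exposed to test compounds, and growth was compared with vehicle-treated controls to give percent inhibition.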

[2] = NCI Yeast Anticancer Drug Screen. Data for the mec2-1 strain (AID 157); details: S. cerevisiae mec2-1 strain, at 50.0 µM, stronger effect = higher value
Method in brief: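 mec2-1 yeast strain, carrying an alteration in DNA damage repair or cell cycle control, was exposed to compounds; growth inhibition was measured relative to vehicle-treated controls.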

[3] = NCI Yeast Anticancer Drug Screen. Data for the sgs1 mgt1 strain (AID 161);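 also: 0% = growth of cultures given vehicle only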; details: S. cerevisiae sgs1 mgt1 strain, at 50.0 µM, stronger effect = higher value
Method in brief: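 Growth of a repair-deficient yeast mutant was monitored after compound treatment and expressed as inhibition relative to vehicle-treated cultures.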

[4] = NCI Yeast Anticancer Drug Screen. Data for the cln2 rad14 strain (AID 165);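 also: 0% = growth equal to vehicle treated cultures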; details: S. cerevisiae cln2 rad14 strain, at 50.0 µM, stronger effect = higher value
Method in brief: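 Yeast carrying cln2 and rad14 alterations (cell cycle control and DNA damage repair) were exposed to compounds. Growth inhibition was measured against vehicle-treated controls.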

[5] = NCI Yeast Anticancer Drug Screen. Data for the bub3 strain (AID 167); details: S. cerevisiae bub3 mutant strain, at 50.0 µM, stronger effect = higher value
Method in brief: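 Compounds were applied to a genetically altered yeast strain carrying a cell-cycle control defect. Growth inhibition was scored against vehicle-treated controls.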

[6] = NCI Yeast Anticancer Drug Screen. Data for the mlh1 rad18 strain (AID 175); details: S. cerevisiae mlh1 rad18 strain growth inhibition; at 50.0 µM; stronger effect = higher value
Method in brief: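 Growth inhibition of the yeast strain was measured after compound exposure and expressed relative to vehicle-treated controls. The strain carries defined defects in DNA damage repair.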

Measured: growth inhibition

C=C1C(=O)OC2C=C(C)C3C(OC(=O)c4ccccc4)CC(C)(O)C3CC12 (stereo not given)
inactive: [1] 1.4% | [2] -41.4% | [3] 3.05% | [4] 16.6% | [5] -2.75% | [6] 0.45%

CC12CCC3c4ccc(O)cc4CCC3C1CC(OC1OC(C(=O)O)C(O)C(O)C1O)C2O (stereo not given)
inactive: [1] 31.6% | [2] 5.9% | [3] 13.5% | [4] 2.4% | [5] 2.4% | [6] 22.2%

CC1=CC(=O)/C(=C\c2ccc3c(c2)OCO3)C(C)(C)C1
inactive: [1] -23.1% | [2] -8.45% | [3] 4.5% | [4] -19.4% | [5] 52.3% | [6] -1.5%

CCCC(=O)Nc1cccc(Cl)c1
inactive: [1] 16.2% | [2] 9.05% | [3] 8.85% | [4] 7.65% | [5] -0.75% | [6] 2.35%

Nc1ccc(O)c(C(=O)O)c1
inactive: [1] 24.1% | [2] 11.2% | [3] 11.2% | [4] 0.8% | [5] 1.35% | [6] 26.6%

COC(=O)c1ccc(OC(=O)Nc2ccc(Br)cc2)cc1
inactive: [1] 11.3% | [2] 26.4% | [3] 27% | [4] -4.2% | [5] 37.2% | [6] 19.9%

CCN(CC)CCN(N)CCN(CC)CC
inactive: [1] 20.6% | [2] -24.8% | [3] -1.2% | [4] -1.5% | [5] -44.2% | [6] -17.2%

CC(=O)NO
inactive: [1] 22.1% | [2] -4.05% | [3] 12.1% | [4] -7.05% | [5] -4.6% | [6] 11.3%

CCOC(=O)C12CCC(=O)CC1(O)CCC1(C2)OCCCO1 (stereo not given)
inactive: [1] 10.1% | [2] -15.9% | [3] -17.9% | [4] -21.8% | [5] 10.9% | [6] 3.85%

CC(=O)c1sc(/N=C\c2c(O)c3ccccc3oc2=O)nc1C
inactive: [1] -53.5% | [2] -49.6% | [3] -40.2% | [4] -3.25% | [5] -36.2% | [6] -33.8%

Cc1nc2ccccc2[nH]1
inactive: [1] 3.8% | [2] -31.1% | [3] -4% | [4] 5.85% | [5] 3.45% | [6] 8.8%

CN(C)/N=C1/CCCCC1C(O)(c1ccccc1)c1ccccc1 (stereo not given)
inactive: [1] -20.7% | [2] -19.8% | [3] -15.4% | [4] -73.3% | [5] -58.8% | [6] -10.7%

[N-]=[N+]=CC(=O)C1OC1c1ccc2ccccc2c1 (stereo not given)
inactive: [1] 0.8% | [2] 21.6% | [3] 0.8% | [4] 1.5% | [5] 14.3% | [6] 22.9%

C/C=C/C=C/CC
inactive: [1] 8.75% | [2] -12.3% | [3] -5.4% | [4] 16.2% | [5] 16.9% | [6] -22.6%

Cc1cc2cc(Cl)ccc2nc1C(=O)c1ccccc1
inactive: [1] -5.75% | [2] -24.4% | [3] -3.3% | [4] 17.7% | [5] -6.65% | [6] -18.7%

COC(SC)(C(=O)O)c1cc(-c2c(Cl)cccc2Cl)no1 (stereo not given)
inactive: [1] -5.4% | [2] -6.8% | [3] -9.35% | [4] -11.4% | [5] 12.2% | [6] -1%

CCOP(=O)(O)C(c1ccccc1)c1ccccc1
inactive: [1] -2.45% | [2] 7.5% | [3] 3.5% | [4] -10.7% | [5] 5.3% | [6] 6.85%

CCOC(=O)Nc1ccc([N+](=O)[O-])cc1[N+](=O)[O-]
inactive: [1] 15.9% | [2] -0.45% | [3] 16.2% | [4] 14.8% | [5] 8.6% | [6] 13.2%

CC(=O)COc1ccccc1
inactive: [1] -2.7% | [2] -10.5% | [3] 7.75% | [4] 6.45% | [5] -6.85% | [6] 15.4%

FC(F)(F)c1ccc(C(Nc2nncs2)Nc2nncs2)cc1
inactive: [1] -6.9% | [2] -6.7% | [3] -4.5% | [4] -8.35% | [5] 7.6% | [6] 0.75%

Cc1cccc(NC(=O)CSc2nnc(Cc3ccccc3)o2)c1
inactive: [1] -28.1% | [2] -16.3% | [3] -15.1% | [4] -39.2% | [5] -36.7% | [6] -28.2%

c1ccc([P+](CC[P+](c2ccccc2)(c2ccccc2)c2ccccc2)(c2ccccc2)c2ccccc2)cc1
inactive: [1] -11.7% | [2] -15.6% | [3] -1.45% | [4] -31.8% | [5] -12.4% | [6] -16.4%

COc1ccc(/C=N/NC(N)=S)cc1
inactive: [1] 24.1% | [2] 14.6% | [3] 28.6% | [4] -13% | [5] 12.8% | [6] 46.6%

CCN(CC)CCC(O)(Cc1ccccc1)c1cccc(Cl)c1 (stereo not given)
inactive: [1] 21.6% | [2] 7.95% | [3] 5.75% | [4] -67.5% | [5] 16.6% | [6] 21.4%

Nc1nc2c([nH]c(=O)n2C2OC(CO)C(O)C2O)c(=O)n1N (stereo not given)
inactive: [1] 16.1% | [2] 6.2% | [3] 18.8% | [4] -13% | [5] 9.95% | [6] 5.2%

CC(C)OC(=O)c1ccc(=O)oc1
inactive: [1] 7.4% | [2] -5.85% | [3] -2.4% | [4] -8.75% | [5] -18.4% | [6] -5.15%

O=C1C=CC[C@H](/C=C/c2ccccc2)O1
inactive: [1] 21.6% | [2] 31.8% | [3] 28.6% | [4] 24.4% | [5] 33.5% | [6] 48.9%

COc1ccc(CCn2cnn3c(=O)c4ccccc4nc3c2=O)cc1OC
inactive: [1] -24% | [2] -29.9% | [3] -9.1% | [4] -0.8% | [5] -17.4% | [6] -20.9%

Cc1ccc(C(=O)c2cc3c([nH]c4ccccc43)c(C)c2C(=O)O)cc1
inactive: [1] 15.8% | [2] -9.55% | [3] -5.1% | [4] 28.6% | [5] 21.5% | [6] 21.1%

CCOC(=O)C1CCC(=O)C(CC)=C1C (stereo not given)
inactive: [1] -6.8% | [2] -40.3% | [3] 8.5% | [4] -1.85% | [5] -6.5% | [6] -6.5%

Nc1ccc(-c2nc3ccc(N)cc3[nH]2)cc1
inactive: [1] -17.1% | [2] -17.9% | [3] -18.1% | [4] 6.45% | [5] -4% | [6] -18.2%

C=CCOc1cc2c(cc1C(C)c1ccc(OCC)c(C)c1)OCO2 (stereo not given)
inactive: [1] 4.35% | [2] -8.95% | [3] -4.85% | [4] -70.5% | [5] 7.15% | [6] -1.6%

CCOC(=O)C(Nc1cc([N+](=O)[O-])ccc1C(=O)N1CCCCC1)(C(=O)OCC)N1CCCCC1
inactive: [1] 4.6% | [2] 12.8% | [3] 13.8% | [4] 3.8% | [5] 0.2% | [6] 15%

COC1=C(c2c[nH]c3ccc(CC=C(C)C)cc23)C(=O)C(OC)=C(c2c[nH]c3ccc(CC=C(C)C)cc23)C1=O
inactive: [1] 30.5% | [2] 6.5% | [3] 13.6% | [4] 19.4% | [5] -1.1% | [6] 29.6%

CCn1c(C)nc2c(N)cccc2c1=O
inactive: [1] 24.4% | [2] -4.75% | [3] -7.9% | [4] -6.6% | [5] -11% | [6] 2.75%

CC(O)CNC(=O)CC(C)CC(C)(C)C (stereo not given)
inactive: [1] 45.7% | [2] 19.9% | [3] 24.9% | [4] 13.4% | [5] 25.4% | [6] 34%

Cc1ccc2nc[nH]c2c1
inactive: [1] 0.35% | [2] -21.9% | [3] -10.8% | [4] -11.4% | [5] 4.05% | [6] 14.6%

OCC[N+]1(CCO)CCOCC1
inactive: [1] 7.7% | [2] -2.9% | [3] -0.05% | [4] -15.1% | [5] 5.9% | [6] 6.2%

O=[N+]([O-])c1cc2ccccc2nc1-c1ccccc1
inactive: [1] 15.6% | [2] 4.2% | [3] -0.55% | [4] 6.95% | [5] 7.2% | [6] 6.15%

C[C@]12CCC(=O)C=C1CC[C@@H]1C2CC[C@]2(C)Nc3[nH]ncc3CC12 (stereo not given in full)
inactive: [1] -22.2% | [2] 9.6% | [3] 37.4% | [4] 33.6% | [5] 11.8% | [6] 27.1%
